For 40 compounds, outcome results are on record in PubChem BioAssay (Tox21).

Activity calls are given as the source filed them. Calls follow the shape of the dose curve; as a rule, active = well fitted curve in the direction sought with a large enough effect in the repeat runs; inconclusive = weak or mixed curves; inactive = flat fitted curve, though single readings scatter.

This test in a line: qHTS assay to test for compound auto fluorescence at 460 nm (blue) in HEK293 cell free culture (AID 720681). Particulars: cell-free medium, autofluorescence 405/460 nm (blue); series mostly up to 91.3 µM. The source says:
U.S. Tox21 Program National Center for Advancing Translational Sciences [NCATS] NIH Chemical Genomics Center [NCGC] U.S. Environmental Protection Agency [EPA] National Institutes of Environmental Health Sciences [NIEHS] National Toxicology Program [NTP] U.S. Food and Drug Administration [FDA] Tox21 Assay Overview: Compound auto fluorescence often interferes with screening of the compound library against various biological targets and signaling pathways. Some of these compounds may have fluorophoric properties. Such properties may interfere with the assay outputs resulting in false positives and/or negatives. To decrease such complications and ensure the compound activities are relevant in terms of biological response, the Tox21 10K compound library was screened for auto fluorescence. From the fluorophores used as reporter signals in our screening assays, the auto fluorescence equivalencies of compounds against three fluorophores have been evaluated: Triamterene, Fluorescein and Rose Bengal sodium for blue, green and red fluorescence, respectively. The fluorescence intensities were measured using Excitation/Emission wavelengths at 405/460nm, 485/535nm and 540/590nm for blue, green and red labels, respectively. This assay includes the blue fluorescence data.
Tox21 Assay Protocol Summary: 5 uL of culture medium (DMEM containing 10% FBS) per well was dispensed into black wall/clear bottom 1536-well plates using a Multidrop Combi Dispenser (ThermoFisher Scientific, Waltham, MA). After 23 nL compound or DMSO vehicle was transferred into assay plate by a pintool work station (Kalypsys, San Diego, CA), fluorescence intensities in the assay plates were measured by an Envision (PerkinElmer, Shelton, CT) plate reader using three labels for measuring blue, green and red fluorescence at […] 460, 535 and 590nm respectively.
A general note: Quantitative high-throughput screening tests each substance at several concentrations.
`CN/C(=C\[N+](=O)[O-])NCCSCc1ccc(CN(C)C)o1`: the result was inactive.
On to `Cc1cnc(NC(=O)C2=C(O)c3ccccc3S(=O)(=O)N2C)s1`, for which the compound was called inactive.
Take `NC(=O)N/N=C/c1ccc([N+](=O)[O-])o1`: the result was inactive.
In the case of `C[C@]12C[C@H](O)[C@H]3[C@@H](CCC4=CC(=O)CC[C@@]43C)[C@@H]1CC[C@@H]2C(=O)CO`, the result was inactive.
On to `COc1ccc(O)cc1`, for which the compound was classed as inactive.
Turning to `CO[C@H]1C=CO[C@@]2(C)Oc3c(C)c(O)c4c(O)c(c(/C=N/N5CCN(C)CC5)c(O)c4c3C2=O)NC(=O)/C(C)=C\C=C[C@H](C)[C@H](O)[C@@H](C)[C@@H](O)[C@@H](C)[C@H](OC(C)=O)[C@@H]1C`, the compound was called inactive.
In the case of `C=C(C)OC(C)=O` it was “inactive”.
Take `COc1cc(O)c(C(=O)c2ccccc2)cc1S(=O)(=O)O`: the outcome was inactive.
With `C[C@]12C=CC(=O)C=C1CC[C@@H]1[C@@H]2C(=O)C[C@@]2(C)[C@H]1CC[C@]2(O)C(=O)CO`, the result was inactive.
With `c1ccc2[nH]c(-c3cscn3)nc2c1`, the call was inactive.
As to `Oc1cccc(O)c1`, the outcome was inactive.
As to `C/C=C/c1ccc(O)c(OC)c1`, the compound was called inactive.
Take `CC(=O)Oc1ccccc1C(=O)O`: the compound was classed as inactive.
Turning to `C=CC(=O)NC(C)(C)CS(=O)(=O)O`, the compound was called inactive.
With `COc1cc(C=O)ccc1O`, the call was inactive.
On to `Nc1ccc(N=Nc2ccccc2)c(N)n1`, for which the result was inactive.
Regarding `O=C(O)CN(CC(=O)O)CC(=O)O`, the compound was called inactive.
On to `CCCCC/C(C=O)=C\c1ccccc1`, for which the call was inactive.
For the compound `CCOC(=O)C(C)(C)Oc1ccc(Cl)cc1`, the result was inactive.
In the case of `Cc1cccc2ccccc12`, the result was inactive.
With `CN(C)Cc1cc(CN(C)C)c(O)c(CN(C)C)c1`, the call was inactive.
With `CC(C)(C)CC(C)(C)c1ccc(O)c(-n2nc3ccccc3n2)c1`, the outcome was inactive.
`COC(=O)c1ccc(O)cc1`: the compound was called inactive.
For `CCCCOC(=O)CCCCCCCCC(=O)OCCCC`, the result was inactive.
Turning to `CCCCCCCCOc1ccc(C(=O)c2ccccc2)c(O)c1`, the compound was called inactive.
Take `CCCCCCCC(=O)OCC(O)CO` (stereo not given): the outcome was inactive.
In the case of `N[C@@H](Cc1c[nH]c2ccccc12)C(=O)O`, the compound was called inactive.
Consider `COC1=CC(=O)C[C@@H](C)[C@]12Oc1c(Cl)c(OC)cc(OC)c1C2=O`, for which the compound was classed as inactive.
`COc1ccc(C(=O)c2ccccc2)c(O)c1`: the outcome was inactive.
With `CC(=O)/C=C/C1=C(C)CCCC1(C)C`, the result was inactive.
For `CC(=O)c1ccc(S(=O)(=O)NC(=O)NC2CCCCC2)cc1`, the call was inactive.
With `CC(C)Cc1ccc(C(C)C(=O)O)cc1` (stereo not given), the call was inactive.
`Cc1cccc(Nc2cc(Cl)nc(SCC(=O)O)n2)c1C`: the compound was classed as inactive.
Under `NC(=O)c1ccc([N+](=O)[O-])cc1Cl` stands “inactive”.
With `NCCNc1cccc2ccccc12`, the result was inactive.
In the case of `O=[N+]([O-])c1ccc(O)cc1` it was “inactive”; in that of `O=c1c(-c2ccc(O)cc2)coc2cc(O)cc(O)c12`, “inactive”; in that of `Cc1ccc(O)c(-n2nc3ccccc3n2)c1`, “inactive”.
Turning to `O=c1cc[nH]c(=O)[nH]1`, the outcome was inactive.
Regarding `C1CNCCN1`, the call was inactive.
